The text below walks through data of PubChem BioAssay (NCATS).

Inconclusive results are not listed. Entries that show only a call come without a potency. Calls of active or inactive are those of the source. Calls follow the shape of the dose curve; as a rule, active = well fitted cell-killing curve with a large enough effect; inconclusive = small, poorly fitted or top-dose-only effect; inactive = no such curve, though single readings can be large or run the other way.
Potency is read from the fitted curve at half-maximal effect.

A short description of this assay: qHTS of pediatric cancer cell lines to identify multiple opportunities for drug repurposing: Primary screen for NB-EBc1 cells (AID 1347095). Conditions: NB-EBc1 neuroblastoma viability, CellTiter-Glo luminescence, 48 h; series mostly up to 46 µM. The source says:
Drug repurposing or repositioning has been offered as a strategy for drug development in oncology programs. This approach has special potential for childhood cancers and other rare or orphan diseases, where the expected return on new drug development has been a disincentive to pharmaceuticals. […] In this project we exploit the poly-pharmacology of drugs to discover new indications via phenotypic screening of a panel of 19 well-characterized cell lines derived from solid tumors seen in children and adolescents. The goal is to identify approved drugs with previously unrecognized anticancer properties that has the potential to reveal new mechanisms and biological processes involved in carcinogenesis or drug resistance. We employed a titration-based paradigm (quantitative high-throughput screening or qHTS), where all compounds were tested at multiple concentrations for their effect on cell viability. Concentration-response curves (CRCs) were derived directly from the primary screen, and both potency and efficacy values were used to identify compounds with robust bioactivity profiles. We screened the NIH Chemical Genomics Center (NCGC) Pharmaceutical Collection (NPC) and Mechanism Interrogation Plate (MIPE) small molecule collections of approved and investigational compounds against these cell lines; and measured metabolically active cells after 48 hours of compound treatment as a proxy for cell viability. […] Assay Submitter: Nathalia J. Martinez, National Center for Advancing Translational Sciences, National Institutes of Health, Rockville, MD, USA; email: natalia.martinez@nih.gov Shen, M et al. Quantitative high-throughput phenotypic screening of pediatric cancer cell lines identifies multiple opportunities for drug repurposing. Oncotarget 2017 Dec 19;9(4):4758-4772. PMID 29435139.
The cells were obtained from University of North Carolina (UNC), Pediatric Preclinical Testing Program (PPT), and Coriell Institute (CI). qHTS cell viability assay: Cells were assayed in growth media at a density of 500-1,000 cells/well. Five microliters of cells were dispensed into 1,536-well, white, solid-bottom, TC-treated plates (Greiner Bio One) using a multidrop dispenser and incubated at 37 degrees C, 5% CO2, under a humidified atmosphere for 5 hours. Twenty-three nanoliters of compounds and controls (neutral control DMSO or positive control bortezomib at final concentration of 2.3 µM) were subsequently transferred by Kalypsys pintool. For primary screens, the MIPE collection was tested at 11-point dilutions (final concentrations range from 0.78 nM to 46 µM) and the NPC collection at 8-point dilutions (final concentrations range from 0.59 nM to 46 µM). Compounds tested in follow-up screens were assayed at 11-point dilutions. Cells were incubated for 48 hours, followed by addition of 3 µL of CellTiter-Glo (Promega). After a 15 min incubation at room temperature, samples were analyzed for luminescence intensity using a ViewLux High-throughput CCD imager equipped with clear filters.
For orientation: In qHTS, concentration-response curves come from the screen itself.
As for `CC(C)(C)c1cc(C(=O)O)c(NC(=O)Nc2ccc3[nH]ncc3c2)s1`, the Potency result is “inactive”.

With `O=C(O)[C@H]1O[C@H](Oc2cc3oc(-c4ccccc4)cc(=O)c3c(O)c2O)[C@H](O)[C@@H](O)[C@H]1O`, the Potency entry is “inactive”.

As for `Cn1cc(C=C2C(=O)Nc3cccnc32)c2ccccc21`, the Potency entry was “inactive”.

Take `CC=CC(=O)N(CC)c1ccccc1C`: the Potency is 14.8 µM (active).

For `CC[C@@]1(O)C[C@H](O[C@H]2C[C@H](N(C)C)[C@H](O[C@H]3C[C@H](O)[C@H](O[C@H]4CCC(=O)[C@H](C)O4)[C@H](C)O3)[C@H](C)O2)c2c(cc3c(c2O)C(=O)c2c(O)cccc2C3=O)[C@@H]1C(=O)OC`, the Potency was 0.526 µM (active).

For `N#CC1(c2ccc(NC(=O)c3cccnc3NCc3ccncc3)cc2)CCCC1`, the Potency result is “inactive”.

For the compound `NC1CCC(Nc2nc(Nc3ccc(C(=O)N4CCCCC4)cc3)c3ncn(-c4cccc(F)c4)c3n2)CC1` (stereo not given), the Potency result is “inactive”.

As for `Cc1cccc(C)c1OCC(C)N` (stereo not given), the Potency result is “inactive”.

As to `CO[C@H]1C=CC=C(C)C(=O)NC2=CC(=O)C(NCCN(C)C)=C(C[C@@H](C)C[C@H](OC)[C@@H](O)[C@@H](C)C=C(C)[C@@H]1OC(N)=O)C2=O`, the Potency was 0.118 µM (active).

In the case of `Cc1[nH]c(C=C2C(=O)Nc3ccc(S(=O)(=O)Cc4c(Cl)cccc4Cl)cc32)c(C)c1C(=O)N1CCC[C@H]1CN1CCCC1`, the Potency result was “inactive”.

For `CC(C)C(C)C=CC(C)C1CCC2C3=CC=C4CC(O)CCC4(C)C3CCC21C` (stereo not given), the Potency result is “inactive”.

`CC1(C)Cc2c(sc(NC(=S)NC(=O)c3ccccc3)c2C(=O)O)CO1`: the Potency result was “inactive”.

Consider `C[N+]1(C)[C@@H]2CC(OC(=O)[C@H](CO)c3ccccc3)C[C@H]1[C@H]1O[C@@H]12` (stereo not given in full), for which the Potency result was “inactive”.

Consider `O=c1c(-c2ccc(O)cc2)coc2cc(O[C@@H]3O[C@H](CO)[C@H](O)[C@H](O)[C@H]3O)ccc12`, for which the Potency entry is “inactive”.

Turning to `COc1ccc(-c2coc3cc(O)ccc3c2=O)cc1`, the Potency result was “inactive”.

For `CC(C)=CC[C@@H](O)C1=CC(=O)c2c(O)ccc(O)c2C1=O`, the Potency is 0.743 µM (active).

For the compound `O=c1c(-c2ccc(O)cc2)coc2cc(O)ccc12`, the Potency result was “inactive”.

On to `CC[C@H]1OC(=O)[C@H](C)[C@@H](O[C@H]2C[C@@](C)(OC)[C@@H](O)[C@H](C)O2)[C@H](C)[C@@H](O[C@@H]2O[C@H](C)C[C@H](N(C)C)[C@@H]2O)[C@](C)(O)C[C@@H](C)CN(C)[C@H](C)[C@@H](O)[C@]1(C)O`, for which the Potency result is “inactive”.

For the compound `O=c1cc(-c2ccc(O)cc2)oc2cc(O)cc(O)c12`, the Potency is 4.69 µM (active).

As for `CCC(=O)O[C@]1(C(=O)CO)CC[C@H]2[C@@H]3CCC4=CC(=O)CC[C@]4(C)[C@@H]3CC[C@@]21C`, the Potency entry is “inactive”.

Consider `N#C[C@H]1C[C@H]2C[C@@H]2N1C(=O)[C@@H](N)C12CC3CC(CC(O)(C3)C1)C2`, for which the Potency result is “inactive”.

`O=c1ccn([C@@H]2O[C@H](CO)[C@H](O)[C@H]2O)c(=O)[nH]1`: the Potency result was “inactive”.

Consider `O=C(NCc1ccncc1)C12C[C@H]3C[C@@H](C1)CC(c1ccc(Cl)cc1)(C3)C2`, for which the Potency is 18.7 µM (active).

With `O=C(CCc1ccc(O)cc1)c1c(O)cc(O)cc1O[C@@H]1O[C@H](CO)[C@H](O)[C@H](O)[C@H]1O`, the Potency result was “inactive”.

Consider `Cc1nnc(C(C)C)n1C1C[C@H]2CC[C@@H](C1)N2CC[C@H](NC(=O)C1CCC(F)(F)CC1)c1ccccc1` (stereo not given in full), for which the Potency entry was “inactive”.

For the compound `O=C(NCCN1CCOCC1)c1ccc(Cl)cc1`, the Potency result was “inactive”.

For `OC[C@H]1O[C@@H](n2cnc3c2NC=NC[C@@H]3O)C[C@H]1O`, the Potency entry was “inactive”.

For `CC1(C)S[C@H]2[C@H](NC(=O)[C@@H](N)c3ccc(O)cc3)C(=O)N2[C@@H]1C(=O)O`, the Potency is 16.6 µM (active).

For the compound `O=C1C(Cl)=C(NCCN2CCOCC2)C(=O)c2ncccc21`, the Potency was 4.69 µM (active).

Consider `CC(C)n1nc(-c2ccc3oc(N)nc3c2)c2c(N)ncnc21`, for which the Potency is 0.0132 µM (active).

`O=C(NCc1ccccc1)c1csc(Nc2ccncn2)n1`: the Potency was 14.8 µM (active).

Turning to `CCOC(=O)O[C@]1(C(=O)OCCl)CC[C@@H]2[C@H]3CCC4=CC(=O)C=C[C@]4(C)[C@@H]3[C@@H](O)C[C@@]21C`, the Potency result was “inactive”.

With `O=c1cc(-c2ccccc2)oc2cc(O)c(O)c(O)c12`, the Potency entry is “inactive”.

In the case of `O=c1cc(-c2ccccc2)oc2cc(O)cc(O)c12`, the Potency result was “inactive”.

For `COc1ccc(C2Sc3ccccc3N(CCN(C)C)C(=O)C2OC(C)=O)cc1` (stereo not given), the Potency entry was “inactive”.

Consider `O=C(Nc1c(Cl)cncc1Cl)c1ccc(OC(F)F)c(OCC2CC2)c1`, for which the Potency entry was “inactive”.

With `CC(C)(C)Cn1c(N)nc2ccc(-c3[nH]c(C(C)(C)C)nc3-c3ccc(F)cc3)nc21`, the Potency result was “inactive”.

For `NC(=O)[C@@H](CCC(F)(F)F)N(Cc1ccc(-c2ncon2)cc1F)S(=O)(=O)c1ccc(Cl)cc1`, the Potency entry is “inactive”.

`CCn1c(C(=O)N(C2CC2)C2CC2)cc2c3c(ncn3C)c(Nc3cc(C)n(C)n3)nc21`: the Potency entry was “inactive”.

With `CC(C)[C@H](CO)Nc1nc(Nc2ccc(C(=O)O)c(Cl)c2)c2ncn(C(C)C)c2n1`, the Potency was 23.5 µM (active).
